Active and inactive are the calls of the source.
Assays:
[1] = target: Albumin (Bos taurus) (UniProt P02769); assay: compounds binding labelled BSA control protein – biochemical, small-molecule microarray, Alexa647 label, 635/667 nm fluorescence, artefact control for SMM control protein annotation, profiling panel (AID 1118); details: BSA-A647 binding, fluorescence 635 nm, higher = more signal;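 also: score merges 667 nm emission intensity and signal-to-noise per printed compound spot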
[2] = probe aXIP binding to arrayed compounds – biochemical, NeuroSMM set, 635/667 nm fluorescence, primary screen (AID 1119); details: small-molecule microarray, higher = more signal, called active from +8 up or from −8 down;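 also: probe is the protein aXip251-270 applied at 1 µg/mL to compound-printed slides; binding of probe to printed compounds measured as 667 nm fluorescence plus signal to noise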
[3] = probe aNOTCH3 binding on compound microarray – biochemical, small-molecule microarray, 635/667 nm fluorescence, primary screen (AID 1120); details: higher = more signal;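 also: probe is a biotin-tagged antibody raised against NOTCH3 rather than NOTCH3 protein; score merges spot fluorescence near 667 nm with spot signal to noise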
[4] = probe aNOTCH2 binding on compound microarray – biochemical, small-molecule microarray, 635/667 nm fluorescence, primary screen (AID 1121); details: higher = more signal;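 also: score merges feature fluorescence read at 667 nm with its signal to noise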
[5] = target: Carbonic anhydrase 2 (Homo sapiens) (UniProt P00918); assay: compounds binding carbonic anhydrase 2 – biochemical, small-molecule microarray, Alexa647-labelled CAII, profiling panel (AID 1122); details: CAII-A647 binding fluorescence, higher = more signal
[6] = COS7 lysate on small-molecule microarray, probe aHis, 635 nm (AID 1123); details: COS7 cell lysate, fluorescence, higher = more signal;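 also: z-score combines 667nm fluorescence intensity with signal-to-noise per printed compound spot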
[7] = probe aLAP1 signal on lysate-treated microarray – cell lysate, small-molecule microarray, COS7 lysate, primary screen (AID 1124); details: probe aLAP1, fluorescence, higher = more signal;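 also: lysate comes from COS7 cells expressing LAP1 and is applied at 0.3 µg/mL; score merges spot fluorescence near 667 nm with signal-to-noise over triplicate slides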
[8] = tested on: Sam68 (KHDRBS1); assay: compounds binding KHDRBS1 protein – biochemical, small-molecule microarray, 635 nm fluorescence, primary screen (AID 1125); details: higher = more signal;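 also: score merges 667 nm channel intensity with signal to noise over triplicate slides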
[9] = tested on: Chordin-like protein 2 (CHRDL2); assay: compounds binding chordin-like 2 – biochemical, small-molecule microarray, 635 nm fluorescence, primary screen (AID 1126); details: fluorescence 635 nm, higher = more signal;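 also: printed compound slides probed with Chrdl2 protein at 4 µg/mL for 1 h at 4 C; score merges 667 nm emission intensity with signal to noise over three replicate slides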
[10] = target: Concanavalin-A (Canavalia ensiformis) (UniProt P02866); assay: compounds binding concanavalin A lectin – biochemical, small-molecule microarray, Alexa647 label, 635 nm, artefact control for SMM control protein annotation, primary screen (AID 1127); details: ConA-A647 binding fluorescence, higher = more signal;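 also: z combines 667 nm emission intensity with signal-to-noise across three replicate slides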
Chain of Concanavalin-A (Canavalia ensiformis) (P02866 whole entry, looked up): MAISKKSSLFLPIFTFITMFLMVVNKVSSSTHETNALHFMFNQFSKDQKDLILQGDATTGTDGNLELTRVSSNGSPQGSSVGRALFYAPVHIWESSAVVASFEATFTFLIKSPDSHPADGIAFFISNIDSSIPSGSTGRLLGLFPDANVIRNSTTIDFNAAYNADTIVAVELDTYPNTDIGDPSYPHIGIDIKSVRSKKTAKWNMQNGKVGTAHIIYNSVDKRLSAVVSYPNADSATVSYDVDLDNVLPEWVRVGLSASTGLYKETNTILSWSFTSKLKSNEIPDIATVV

Chain of Albumin (Bos taurus) (P02769 whole entry, looked up): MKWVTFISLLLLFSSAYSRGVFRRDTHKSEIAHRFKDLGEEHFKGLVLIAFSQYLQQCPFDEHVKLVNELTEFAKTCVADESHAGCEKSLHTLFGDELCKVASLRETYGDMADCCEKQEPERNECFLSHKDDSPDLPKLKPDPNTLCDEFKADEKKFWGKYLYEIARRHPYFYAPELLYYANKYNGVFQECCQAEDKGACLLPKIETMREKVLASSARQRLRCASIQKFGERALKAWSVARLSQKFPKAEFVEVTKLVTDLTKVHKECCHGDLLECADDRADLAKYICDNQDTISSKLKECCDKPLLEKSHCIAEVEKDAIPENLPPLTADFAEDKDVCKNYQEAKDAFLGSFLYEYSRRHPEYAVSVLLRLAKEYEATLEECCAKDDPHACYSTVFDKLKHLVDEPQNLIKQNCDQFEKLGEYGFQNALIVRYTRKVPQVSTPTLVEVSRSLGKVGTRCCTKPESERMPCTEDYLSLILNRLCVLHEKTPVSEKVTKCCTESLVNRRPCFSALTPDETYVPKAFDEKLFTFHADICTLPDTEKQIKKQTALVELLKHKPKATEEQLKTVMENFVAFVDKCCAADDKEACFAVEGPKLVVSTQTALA

Row | Structure (SMILES) | composite z-score [1] | composite Z-score [2] | composite z-score [3] | composite z-score [4] | composite z-score [5] | composite z-score [6] | composite z-score [7] | composite z-score [8] | composite z-score [9] | composite z-score [10]
1 | O=C(O)[C@@H]1C[C@@H]2C(=O)N3CCC[C@H]3C(=O)N2[C@@H]1c1cccc(OCCO)c1 | 0.778 | 2.44 (inactive) | 1.56 | 1.07 | 0.849 | 4.04 | 1.04 | 1.33 | 1.11 | 1.24
2 | Cc1ccccc1C(O)C1C=CC2C(=O)NC(=O)C2N1Nc1ccc(Cl)cc1Cl (stereo not given) | 0.709 | 1.42 (inactive) | -0.0653 | -0.0453 | 0.558 | 2.4 | 1.1 | 0.965 | 0.291 | 0.814
3 | COc1cc(NN2C(C(O)C3CCCCC3)C=CC3C(=O)N(c4ccccc4)C(=O)C32)cc(OC)c1OC (stereo not given) | 1.07 | 1.13 (inactive) | 0.0205 | 0.0888 | 0.712 | 2.65 | 0.605 | 1.3 | -1.5 | 1.11
4 | [N-]=[N+]=Nc1ccccc1C[C@@]1(C(=O)O)N=C(c2ccc(OCCCO)cc2)O[C@@H]1c1ccccc1N=[N+]=[N-] | 0.612 | 0.95 (inactive) | 0.126 | 0.13 | 0.457 | 2.49 | 1.66 | 1.3 | -0.91 | 1.15
5 | COC(=O)C1=CC(CCCO)=CC(C)N(Cc2cccc(OC(F)(F)F)c2)C=C1C(=O)OC (stereo not given) | 1.03 | -0.288 (inactive) | 0.147 | -0.0743 | 0.8 | 2.63 | 0.348 | 1.27 | -0.595 | 0.355
6 | CCOC(=O)C1=CCC(c2ccco2)N(S(=O)(=O)c2ccc(C)cc2)C1 (stereo not given) | 0.769 | 0.204 (inactive) | 0.196 | 0.0006 | 0.581 | 1.48 | 0.509 | 1.22 | 0.388 | 0.956
7 | C=C(/C(=C/C[C@H](OC(=O)c1ccncc1)c1ccccc1OCCO)c1cnc2ccccc2c1)C(C)C | 0.706 | 0.0746 (inactive) | 0.145 | -0.126 | 0.566 | 0.443 | 0.0737 | 1.31 | 1.18 | 1.19
8 | CC1CC/C=C\[C@H]2OC34C=CCN(C(C)(C)C)C(=O)[C@H]3N(C(CO)C(C)C)C(=O)[C@@H]4C2C(=O)O1 (stereo not given in full) | -0.667 | 0.148 (inactive) | -0.0647 | -0.0974 | 0.867 | 1.37 | 0.876 | 0.117 | -0.165 | -0.268
9 | CC(C)CCC[C@@H](C)[C@H]1CC[C@@]2(C)C3=C(CC[C@]12C)[C@@]1(C)CC[C@H](OC(=O)c2ccccc2)C(C)(C)C1CC3 (stereo not given in full) | 0.181 | 0.115 (inactive) | -0.0074 | -0.181 | -0.103 | 0.275 | -0.0606 | 0.248 | 0.418 | 0.115
10 | COCCOC(=O)N1C(=O)[C@@]2(c3ccccc31)[C@H](c1ccc(OCCO)cc1)N1[C@H](c3ccccc3)[C@H](c3ccccc3)OC(=O)[C@H]1[C@@H]2C(=O)N1CCCCCCC1 | 0.915 | 7.84 (inactive) | 2.31 | 1.18 | 1.08 | 5.33 | 1.22 | 1.35 | 1.7 | 1.24
11 | CN(C)CCCCCCNC(=O)[C@@H]1C[C@@H]2C(=O)N[C@@H](CCCCN)C(=O)N2[C@@H]1c1ccc(O)cc1 | 0.73 | 3.97 (inactive) | 2.14 | 0.999 | 0.74 | 3.41 | 0.611 | 1.32 | 1.36 | 1.24
12 | CC(C)C[C@@H]1NC(=O)[C@@H]2C[C@H](C(=O)NCCCCCC[N+](C)(C)C)[C@H](c3cccc(OCCO)c3)N2C1=O | -0.391 | 0.0931 (inactive) | -0.0311 | -0.128 | 0.511 | 2.37 | 0.241 | 0.584 | 0.562 | 0.644
13 | CCCCC=C[C@@H](NC(=O)c1ccccc1)c1ccccc1 | 0.943 | -0.176 (inactive) | 0.354 | -0.0785 | 0.561 | 2.62 | 0.172 | 1.26 | -0.621 | 1.08
14 | CN(C)C(=O)[C@@]1(Cc2ccccc2N=[N+]=[N-])N=C(c2ccc(OCCCO)cc2)O[C@H]1c1ccccc1 | 0.897 | 2.37 (inactive) | 0.484 | 0.369 | 0.681 | 2.76 | 1.13 | 1.31 | -0.699 | 1.18
15 | COc1ccc(C#Cc2ccc3c(c2)[C@]2(C(=O)N3)[C@H](C(=O)Nc3nc4ccccc4s3)[C@H]3C(=O)O[C@H](c4ccccc4)[C@H](c4ccccc4)N3[C@@H]2c2ccccc2OCCO)cc1 | 0.656 | 0.0221 (inactive) | 0.0942 | -0.149 | 0.564 | 1.46 | 0.476 | 1.25 | -0.0198 | 1.13
16 | CN(C)C(=O)[C@]1(CCS(=O)(=O)c2ccccc2)N=C(c2ccc(OCCCO)cc2)O[C@@H]1c1ccccc1 | 0.907 | 0.462 (inactive) | 0.201 | -0.0676 | 0.769 | 2.99 | 0.565 | 1.3 | -0.0707 | 0.937

Row | Structure (SMILES) | composite z-score [1] | composite Z-score [2] | composite z-score [3] | composite z-score [4] | composite z-score [5] | composite z-score [6] | composite z-score [7] | composite z-score [8] | composite z-score [9] | composite z-score [10]
17 | CCCNC(=O)[C@@]1(C)c2ccccc2C(=O)N(Cc2ccccc2)[C@H]1c1ccc(CO)cc1 | 0.0799 | 2.55 (inactive) | -0.128 | 0.0313 | 0.71 | 2.68 | 0.931 | 0.526 | -1.13 | 0.657
18 | CC(=O)n1cc(C(O)C2C=CC3C(=O)N(c4ccccc4)C(=O)C3N2Nc2ccc(C(C)C)cc2)c2ccccc21 (stereo not given) | 1.02 | 1.19 (inactive) | 0.328 | 0.08 | 0.433 | 2.87 | 0.503 | 1.29 | 0.0259 | 0.764
19 | CCCCCCCCCCC(O)C1C=CC2C(=O)N(c3ccccc3)C(=O)C2N1Nc1ccccc1F (stereo not given) | 0.524 | -0.105 (inactive) | -0.0242 | -0.171 | 0.208 | 1.5 | 0.344 | 0.233 | -1.13 | 0.17
20 | CN1C(=O)[C@@H]2[C@@H](CC(COc3ccccc3)=C([C@H](O)CCc3ccccc3)[C@@H]2CO)C1=O | -0.112 | 0.252 (inactive) | -0.0343 | -0.201 | 0.0456 | -0.492 | -0.525 | 0.0336 | 0.0213 | -0.0217
21 | COCCCNC(=O)[C@@]1(Sc2ccc(C)cc2)CC(=O)N(Cc2ccccc2Cl)[C@@H]1c1ccc(CO)cc1I | 0.7 | -0.0202 (inactive) | -0.145 | -0.178 | 0.809 | 0.658 | -0.47 | -1.22 | -1.05 | -0.556
22 | C=C(/C(=C/C[C@@H](OC(C)=O)c1ccc(CO)o1)c1cc(C(=O)OC)ccc1OC)C(C)C | 0.461 | -0.0662 (inactive) | 0.232 | -0.124 | 0.662 | 1.31 | 0.0806 | 0.561 | 0.0347 | 0.395
23 | O=C(NCC(O)CO)[C@@]1(CCS(=O)(=O)c2ccccc2)COC(c2ccc(OCCCO)cc2)=N1 (stereo not given in full) | 0.927 | 0.538 (inactive) | 0.241 | 0.0342 | 0.863 | 3.35 | -0.0542 | 0.679 | -0.734 | 0.572
24 | [N-]=[N+]=Nc1ccccc1[C@@H]1OC(c2ccc(OCCCO)cc2)=N[C@]1(Cc1ccccc1)C(=O)NCc1ccccc1 | 0.955 | -0.128 (inactive) | 0.367 | 0.156 | 0.379 | 2.74 | 1.13 | 1.3 | -0.553 | 1.18
25 | COc1ccc(NC(=O)O[C@H]2[C@@H]3OC(=O)[C@H](Cc4cccc(Br)c4)C/C=C/C[C@@H](Cc4cccc(Br)c4)C(=O)O[C@H]3[C@@H](OC)O[C@@H]2CO)cc1 | 0.259 | 0.878 (inactive) | 0.111 | 0.683 | 0.507 | 0.84 | 0.782 | 0.355 | 0.145 | 0.173
26 | CN(C)C(=O)[C@@]1(CCC(=O)OC(C)(C)C)N=C(c2ccc(OCCCO)cc2)O[C@H]1c1ccccc1CN=[N+]=[N-] | 1 | -0.181 (inactive) | -0.0111 | -0.0206 | 0.825 | 3.22 | 0.626 | 1.29 | -0.409 | 0.613
27 | CN1C(=O)[C@@]2(Cc3ccccc3)N=C(c3ccc(OCCCO)cc3)O[C@H]2c2ccccc21 | 0.495 | 2.86 (inactive) | 0.0894 | -0.0226 | 0.603 | 2.68 | -0.233 | 1.19 | 0.882 | 1.11
28 | C=C(CCCC)C(=O)CC[C@H](OC(C)=O)c1ccc(OCCO)cc1 | 0.551 | 0.517 (inactive) | -0.292 | -0.181 | -0.43 | -0.543 | -0.52 | -0.578 | -0.858 | 0.924
29 | CC(C)CNC(=O)[C@@H]1c2ccccc2C(=O)N(C2CCCCC2)[C@H]1c1ccc(CO)cc1 | -0.183 | 1.32 (inactive) | -0.159 | -0.118 | 0.694 | 2.44 | -0.264 | 0.369 | -0.718 | -0.0374
30 | O=C1c2ccccc2[C@](Cc2ccccc2I)(C(=O)NC2CC2)[C@H](c2ccc(CO)cc2)N1Cc1ccccc1C(F)(F)F | 0.502 | 0.0029 (inactive) | 0.134 | -0.0986 | 0.66 | 1.88 | 0.43 | 0.456 | -0.941 | 0.847
31 | Cc1nc2cc(Br)ccc2c(=O)n1Cc1cccc(O)c1 | 0.417 | 0.0614 (inactive) | -0.119 | -0.12 | 0.218 | 1.28 | 1.09 | 0.968 | 1.04 | 0.799
